Molecules are shown by their SMILES. Hit rate of the full screen: of about 7,700 compounds, about 15 (0.2%) were called active. About 6% were inconclusive and are not listed.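 Rule for the calls: active = more than half of replicate wells with inhibition above about 18% (limit read from the data, passing the limit was not always enough); inconclusive = exactly half of replicate wells above that limit; inactive = fewer than half of replicates above it.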 The entries come from a sample that favours actives as a whole.

The target in this assay is Regulator of chromosome condensation (Homo sapiens) + GTP-binding nuclear protein Ran (Homo sapiens) + Importin subunit beta-1 (Homo sapiens) (UniProt P18754+P62826+Q14974). The experiment in a line: inhibitors of Ran–importin-beta complex formation, primary screen, biochemical, CFP-Ran/YFP-importin-beta FRET, RCC1, cell-free (AID 434961).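 Note: 0% = DMSO wells and 100% inhibition = RanGDP control wells on each plate.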 Particulars: hits give high values, concentration not given here.
What is called inhibition is the change of the read-out against control, counted positive when it falls. For the compound `C[C@@H]1CCCCO[C@@H](CN(C)C(=O)C2CCCCC2)[C@@H](C)CN([C@@H](C)CO)C(=O)c2cc(NS(C)(=O)=O)ccc2O1`, the inhibition is -4.64% (inactive).

Turning to `C[C@H]1CN([C@@H](C)CO)C(=O)c2cc(NC(=O)CCC(F)(F)F)ccc2O[C@H]1CN(C)C(=O)Nc1ccccc1`, the inhibition is 1.36% (inactive).

Regarding `C[C@@H]1CN([C@@H](C)CO)C(=O)c2cc(NC(=O)c3ccncc3)ccc2O[C@H]1CN(C)C(=O)Nc1ccccc1`, the inhibition is 4.49% (inactive).

As for `COc1ccc(S(=O)(=O)Nc2ccc3c(c2)C(=O)N([C@@H](C)CO)C[C@@H](C)[C@@H](CN(C)S(=O)(=O)c2cccs2)O3)cc1`, the inhibition was -0.91% (inactive). In the case of `COc1ccc(CN(C)C[C@H]2Oc3ccc(NC(=O)Nc4c(C)noc4C)cc3CC(=O)N([C@H](C)CO)C[C@@H]2C)cc1` it was -6.52% (inactive); in that of `C[C@@H]1CN([C@H](C)CO)C(=O)Cc2cc(NC(=O)C3CC3)ccc2O[C@H]1CN(C)C`, -6.15% (inactive). In the case of `C[C@@H]1CN([C@@H](C)CO)C(=O)Cc2cc(NC(=O)Nc3ccc4c(c3)OCO4)ccc2O[C@H]1CN(C)C(=O)NC1CCCCC1` it was -2.22% (inactive). As for `CNC[C@H]1Oc2c(cccc2N(C)C)C(=O)N([C@H](C)CO)C[C@H]1C`, the figure is -1.15% (inactive).

On to `C[C@@H]1CN([C@H](C)CO)C(=O)Cc2cc(NC(=O)Nc3ccc4c(c3)OCO4)ccc2O[C@@H]1CN(C)CC1CC1`, for which the inhibition is 24.2% (active). In the case of `C[C@@H]1CN([C@@H](C)CO)C(=O)c2cccc(NS(=O)(=O)c3cccs3)c2O[C@@H]1CN(C)Cc1ccc(C(=O)O)cc1` it was -3.95% (inactive). On to `C[C@@H]1CCCCO[C@H](CN(C)C)[C@@H](C)CN([C@H](C)CO)C(=O)c2cc(NC(=O)Nc3ccc(F)cc3)ccc2O1`, for which the inhibition was 3.67% (inactive). As for `C[C@H](CO)N1C[C@H](C)[C@H](CN(C)CC2CC2)Oc2c(NC(=O)c3ccc(-c4nccs4)cc3)cccc2C1=O`, the figure is -0.371% (inactive). As for `C[C@H](CO)N1C[C@H](C)[C@@H](CN(C)C(=O)Nc2ccc3c(c2)OCO3)Oc2ccc(N(C)C)cc2C1=O`, the figure is -2.04% (inactive); as for `C[C@H](CO)N1C[C@H](C)[C@H](CN(C)C(=O)Nc2ccccc2)Oc2ccc(NC(=O)Cc3cn(C)c4ccccc34)cc2CC1=O`, 2.8% (inactive). As for `C[C@@H]1CCCCO[C@H](CN(C)C(=O)C2CCCCC2)[C@H](C)CN([C@@H](C)CO)C(=O)c2cc(NC(=O)c3ccncc3)ccc2O1`, the figure is 2% (inactive); as for `CNC[C@H]1Oc2c(NC(=O)Nc3c(C)noc3C)cccc2C(=O)N([C@@H](C)CO)C[C@H]1C`, 1.31% (inactive). `Cc1noc(C)c1S(=O)(=O)Nc1cccc2c1O[C@H](CN(C)C)[C@H](C)CN([C@H](C)CO)C2=O`: the inhibition was 5.73% (inactive). As to `Cc1noc(C)c1NC(=O)Nc1ccc2c(c1)C(=O)N([C@H](C)CO)C[C@H](C)[C@H](CN(C)C(=O)Nc1c(C)noc1C)OCCCC[C@H](C)O2`, the inhibition is -1.94% (inactive). Consider `C[C@H]1CN([C@@H](C)CO)C(=O)Cc2cc(NC(=O)Cc3cn(C)c4ccccc34)ccc2O[C@@H]1CN(C)C(=O)Nc1ccccc1`, for which the inhibition is 0.0312% (inactive). As for `COc1ccc(S(=O)(=O)N(C)C[C@@H]2Oc3ccc(NS(=O)(=O)c4ccc(Cl)cc4)cc3C(=O)N([C@H](C)CO)C[C@@H]2C)cc1`, the figure is 1.93% (inactive); as for `C[C@H](CO)N1C[C@H](C)[C@H](CN(C)C(=O)CCCN(C)C)OCCCC[C@H](C)Oc2ccc(NC(=O)Nc3cccc4ccccc34)cc2C1=O`, 2.28% (inactive).

For the compound `COc1ccc(S(=O)(=O)Nc2cccc3c2O[C@H](CN(C)Cc2ccc4c(c2)OCO4)[C@@H](C)CN([C@@H](C)CO)C3=O)cc1`, the inhibition was 1.75% (inactive). As for `C[C@H](CO)N1C[C@H](C)[C@H](CN(C)C(=O)c2ccccc2)OCc2cnnn2CCCC1=O`, the figure is 3.45% (inactive); as for `C[C@@H]1CN([C@H](C)CO)C(=O)Cc2cc(NC(=O)Nc3ccccc3)ccc2O[C@@H]1CN(C)C(=O)Nc1ccc(C(F)(F)F)cc1`, -1.14% (inactive); as for `C[C@H](CO)N1C[C@H](C)[C@H](CN(C)S(=O)(=O)c2cn(C)cn2)OCCCC[C@H](C)Oc2ccc(NC(=O)CCCN(C)C)cc2C1=O`, 1.98% (inactive). In the case of `C[C@H]1CN([C@@H](C)CO)C(=O)c2cccc(NS(=O)(=O)c3ccc(Cl)cc3)c2O[C@H]1CN(C)Cc1ccncc1` it was -0.815% (inactive); in that of `C[C@H]1CN([C@@H](C)CO)C(=O)c2cccc(NS(=O)(=O)c3cn(C)cn3)c2O[C@@H]1CN(C)CC1CC1`, -0.875% (inactive). In the case of `C[C@@H]1CN([C@H](C)CO)C(=O)c2cc(NS(C)(=O)=O)ccc2O[C@@H](C)CCCCO[C@@H]1CN(C)Cc1ccncc1` it was 30% (active); in that of `C[C@@H]1CN([C@@H](C)CO)C(=O)c2cc(NS(=O)(=O)c3cccs3)ccc2O[C@@H](C)CCCCO[C@@H]1CN(C)C`, -3.73% (inactive).

On to `C[C@@H]1CCCCO[C@@H](CN(C)Cc2ccncc2)[C@H](C)CN([C@@H](C)CO)C(=O)c2cc(NC(=O)c3ccncc3)ccc2O1`, for which the inhibition was 5.19% (inactive).

Turning to `C[C@@H]1CN([C@@H](C)CO)C(=O)c2cc(NC(=O)C3CC3)ccc2O[C@@H]1CN(C)C(=O)Nc1ccccc1`, the inhibition was -1.01% (inactive).

Regarding `C[C@@H]1CN([C@@H](C)CO)C(=O)Cc2cc(NC(=O)Nc3ccc(C(F)(F)F)cc3)ccc2O[C@@H]1CN(C)C(=O)NC1CCCCC1`, the inhibition was 1.62% (inactive).

For the compound `C[C@@H]1CN([C@@H](C)CO)C(=O)CCCn2cc(nn2)CO[C@H]1CN(C)C(=O)Nc1ccc(-c2cccs2)cc1`, the inhibition was -3.35% (inactive).

`CC(C)NC(=O)N(C)C[C@H]1Oc2ccc(NC(=O)CCC(F)(F)F)cc2C(=O)N([C@H](C)CO)C[C@@H]1C`: the inhibition is -4.13% (inactive). As for `C[C@@H]1CN([C@H](C)CO)C(=O)c2cc(NS(=O)(=O)c3cn(C)cn3)ccc2O[C@@H](C)CCCCO[C@@H]1CN(C)C`, the figure is -0.00982% (inactive); as for `C[C@@H]1CN([C@@H](C)CO)C(=O)CCCn2nncc2CO[C@@H]1CN(C)C`, 4.43% (inactive); as for `C[C@H]1CN([C@@H](C)CO)C(=O)Cc2cc(NC(=O)C3CC3)ccc2O[C@@H]1CN(C)C(=O)Nc1ccccc1`, -14.8% (inactive).

Take `Cc1ccc(S(=O)(=O)Nc2ccc3c(c2)CC(=O)N([C@H](C)CO)C[C@@H](C)[C@@H](CN(C)C(=O)Nc2c(C)noc2C)O3)cc1`: the inhibition is 1.18% (inactive).

For `C[C@H]1CN([C@@H](C)CO)C(=O)c2cccc(NC(=O)c3cnccn3)c2O[C@@H]1CN(C)C(=O)Nc1ccccc1`, the inhibition was -1.79% (inactive).

With `C[C@H]1CCCCO[C@H](CN(C)C(=O)C2CCCCC2)[C@@H](C)CN([C@@H](C)CO)C(=O)c2cc(NS(=O)(=O)c3cccs3)ccc2O1`, the inhibition is 2.26% (inactive). `C[C@@H]1CN([C@H](C)CO)C(=O)c2cc(NC(=O)c3ccncc3)ccc2O[C@@H](C)CCCCO[C@H]1CN(C)Cc1ccc(C(=O)O)cc1`: the inhibition was -0.563% (inactive). Consider `COc1ccc(NC(=O)Nc2ccc3c(c2)C(=O)N([C@H](C)CO)C[C@H](C)[C@@H](CN(C)C)O3)cc1`, for which the inhibition was -2.6% (inactive). Turning to `COc1ccc(CN(C)C[C@@H]2Oc3c(NS(=O)(=O)c4ccc(OC)cc4)cccc3C(=O)N([C@@H](C)CO)C[C@H]2C)cc1`, the inhibition is 0.462% (inactive). Regarding `C[C@@H]1CCCCO[C@@H](CN(C)C(=O)Nc2cccc3ccccc23)[C@@H](C)CN([C@@H](C)CO)C(=O)c2cc(N(C)C)ccc2O1`, the inhibition is 2.86% (inactive). For `Cc1noc(C)c1NC(=O)N(C)C[C@H]1Oc2c(NS(=O)(=O)c3ccccc3)cccc2C(=O)N([C@H](C)CO)C[C@@H]1C`, the inhibition was 4.19% (inactive). Take `C[C@H]1CN([C@@H](C)CO)C(=O)CCCn2cc(nn2)CO[C@H]1CN(C)S(=O)(=O)c1ccc(Oc2ccccc2)nc1`: the inhibition is 0.77% (inactive). Consider `C[C@@H]1CCCCO[C@@H](CN(C)Cc2ccccc2)[C@H](C)CN([C@@H](C)CO)C(=O)c2cc(NS(=O)(=O)c3ccccc3)ccc2O1`, for which the inhibition was 1.85% (inactive). In the case of `C[C@@H]1CN([C@@H](C)CO)C(=O)c2cc(NS(=O)(=O)c3cccs3)ccc2O[C@@H]1CN(C)C(=O)Nc1ccc(F)cc1` it was -0.701% (inactive); in that of `C[C@@H]1CN([C@H](C)CO)C(=O)c2cc(NC(=O)c3ccncc3)ccc2O[C@@H](C)CCCCO[C@H]1CN(C)S(=O)(=O)c1ccc(F)cc1`, 0.556% (inactive). In the case of `COc1ccc(NC(=O)Nc2ccc3c(c2)C(=O)N([C@@H](C)CO)C[C@H](C)[C@H](CN(C)C)O3)cc1`, the inhibition is 4.32% (inactive). Turning to `C[C@@H]1CCCCO[C@@H](CN(C)C(=O)C2CCCCC2)[C@@H](C)CN([C@@H](C)CO)C(=O)c2cc(NC(=O)Nc3ccccc3)ccc2O1`, the inhibition was -1.24% (inactive). In the case of `COc1ccc(NC(=O)Nc2ccc3c(c2)C(=O)N([C@H](C)CO)C[C@@H](C)[C@@H](CN(C)S(=O)(=O)c2cn(C)cn2)O3)cc1` it was 0.222% (inactive).

On to `C[C@H]1CN([C@@H](C)CO)C(=O)c2cccc(NC(=O)C3CCOCC3)c2O[C@H]1CN(C)Cc1ccc(Oc2ccccc2)cc1`, for which the inhibition is 5.74% (inactive). Consider `C[C@@H]1CN([C@@H](C)CO)C(=O)c2cc(NC(=O)Nc3ccc4c(c3)OCO4)ccc2O[C@@H]1CN(C)C`, for which the inhibition is -2.36% (inactive).

In the case of `C[C@H]1CCCCO[C@@H](CN(C)S(=O)(=O)c2ccccc2)[C@@H](C)CN([C@@H](C)CO)C(=O)c2cc(N(C)C)ccc2O1`, the inhibition was 1.05% (inactive).

The record behind these values is PubChem BioAssay AID434961 (Broad Institute, 2010).
